Compounds without any hit were thinned out: in the full panel of roughly 83,000, 20% have a hit.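 Single-dose data. Exposure time 48 hours. Values below 10 considered active.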 A number with no mark means an inactive call. Active and inactive are the calls of the source.
Tests used:
Assay in all cases: NCI-60 one-dose screen, 48 h (100 = growth as untreated, 0 = no growth, -100 = all killed)
Conditions in all cases: 10 µM unless noted
[1] = system: SK-MEL-2 melanoma
[2] = system: EKVX NSCLC
[3] = system: SN12C renal
[4] = system: UO-31 renal
[5] = system: TK-10 renal
[6] = system: ACHN renal
[7] = system: A498 renal
[8] = system: CCRF-CEM leukemia
[9] = system: MOLT-4 leukemia
[10] = system: SR leukemia
[11] = system: RPMI-8226 leukemia
[12] = system: OVCAR-8 ovarian
[13] = system: OVCAR-5 ovarian
[14] = system: OVCAR-4 ovarian
[15] = system: SK-OV-3 ovarian
[16] = system: IGROV1 ovarian
[17] = system: OVCAR-3 ovarian
[18] = system: HS 578T breast
[19] = system: NCI/ADR-RES ovarian
[20] = system: T-47D breast

| SMILES | growth [1] [%] | growth [2] [%] | growth [3] [%] | growth [4] | growth [5] | growth [6] | growth [7] | growth [8] | growth [9] [%] | growth [10] | growth [11] | growth [12] [%] | growth [13] [%] | growth [14] [%] | growth [15] | growth [16] | growth [17] | growth [18] | growth [19] | growth [20] [%] |
| --- | --- | --- | --- | --- | --- | --- | --- | --- | --- | --- | --- | --- | --- | --- | --- | --- | --- | --- | --- | --- |
| Cc1cccc(C)c1NCc1nnc(-c2ccco2)o1 | 100 | 81.5 | 94.8 | 65.1% | 123% | 101% | 96.5% | 91.4% | 88.8 | 85.7% | 77.9% | 98.2 | 99.8 | 101 | 87% | 85.3% | 94.8% | 91.5% | 97.3% | – |
| NS(=O)(=O)c1ccc(-n2nc(-c3ccccc3)ccc2=O)cc1 | 101 | 118 | 97.7 | 91.9% | 132% | 108% | 102% | 95.6% | 96.4 | 83.9% | 109% | 101 | 113 | 117 | 99.6% | 72.3% | 112% | 106% | 103% | 93.8 |
| Nc1ccc(C2=NN(C(=O)c3cc(-c4ccc(Cl)cc4)nc4ccccc34)C(c3ccc(Cl)cc3)C2)cc1 (centres undefined) | 34.7 | 42.8 | 56.5 | 47.6% | 55.3% | 54.4% | 31.1% | 17.8% | 42.6 | 25.7% | 10.4% | 32.1 | 81.3 | 72.4 | 31.7% | 49.2% | 8.07% (active) | 41.8% | 12.4% | – |
| CCSc1ccc(C2C(Br)C(=O)N2c2cc(OC)c(OC)c(OC)c2)cc1 (centres undefined) | 63.7 | 70.2 | 31.6 | 26.2% | 76.6% | 32.6% | -14.3% (active) | 12.3% | 20 | 16.3% | 9.73% (active) | 17.4 | 31.1 | 38.3 | 21.8% | 29.1% | 3.63% (active) | 8.62% (active) | 14% | – |
| CC1=C(CCCOC(=O)NCCCl)C2=C(C)C3(CC3)[C@@](C)(O)C(=O)C2=C1 | 14.5 | 54.3 | 45.7 | -42.1% (active) | 9.96% (active) | 5.75% (active) | -9.87% (active) | 79.9% | 70.4 | 82.9% | 80% | 36.9 | 28.1 | 14.6 | -13.7% (active) | 4.17% (active) | 2.71% (active) | 99.8% | 29.2% | – |
| Cc1nc2sc(C(=O)Nc3ccccc3)c(N)c2cc1C(C)O (centres undefined) | 39.3 | 76.1 | 43.2 | 61.6% | 65.9% | 54.2% | 36.3% | 16.6% | 25.7 | 11.7% | 16.9% | 36.4 | 51.3 | 64.5 | 31% | 40.2% | 21.8% | 44.9% | 15.4% | – |
| Nc1c(C(=O)Nc2ccccn2)sc2nc3c(cc12)CCCCC3 | 44.2 | 37.8 | 39.4 | 49% | 71.9% | 52.6% | 25.9% | 6.92% (active) | 15.5 | 8.04% (active) | 11.4% | 19.1 | 39.6 | 53.5 | 36.2% | 44.9% | -3.52% (active) | 30.5% | 9.19% (active) | – |
| CC(=O)Nc1nc2c(c(N)c1C#N)C(c1cccc(Cl)c1)C1=C(CCCC1=O)N2c1sc2c(c1C#N)CCCC2 (centres undefined) | 55.5 | 35.9 | 52.3 | 37.1% | 44.5% | 53.3% | 62.4% | 50.4% | 12.6 | 26% | 22% | 37 | 87.1 | 57.5 | 54.7% | 59.4% | 56.1% | 73.7% | 46.7% | 36.7 |
